Screens as filed in PubChem BioAssay.
CtBP-E1A blk: qHTS Assay for Inhibitors of the CtBP/E1A Interaction. AlphaScreen GST-E1A/His-CtBP binding, 1536-well; hits give low values. activity change, % (test concentration not listed). 0.49% of 340,000 active. AID 651724, 2012; in the data active = activity change below about -65%; inconclusive = mostly about -30% to -63%
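AlphaScreen with 125 nM GST-E1A and 125 nM His-CtBP (5X stocks) in Tris pH 8.0, 300 mM NaCl, BSA, Tween 20, TCEP. Compounds preincubated 2 h at 37 deg C, then glutathione donor/nickel acceptor beads added for 1 h at 37 deg C in dark.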
HP1b chromo inh: HTS for Inhibitors of HP1-beta Chromodomain Interactions with Methylated Histone Tails; Chromobox protein homolog 1 (Homo sapiens), P83916; AlphaScreen HP1-beta / biotin-H3K9me3 peptide binding; Potency, µM (top dose mostly 114 µM), most hits filed as inhibitors; 0.56% of 390,000 active; also: nearly all actives have a fitted effect of over 70% in size
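HP1-beta protein (50 nM final) preincubated 30 min at room temperature with biotinylated H3(1-18)K9me3 peptide (50 nM) in PBS pH 7.4, 0.01% Tween-20, then compound added for 30 min. AlphaScreen streptavidin donor/nickel chelate acceptor beads (10 ug/mL final), 30 min dark, luminescence read.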
BAZ2B inh: qHTS Assay for Inhibitors of BAZ2B; AlphaScreen BAZ2B-H3K14Ac peptide displacement; Potency, µM (series often up to 114 µM), most hits filed as inhibitors; 4.4% of 360,000 active; also: nearly all actives have a fitted effect of over 60% in size
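Inhibition is scored as reduced AlphaScreen emission. The BAZ2B/b-H3(5-23)K14Ac complex (50 nM each) in PBS pH 7.4, 0.01% Tween-20 meets compound (up to 110 uM) for 30 min at RT before bead addition.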
Six1-Eya2 blk: qHTS Assay for Inhibitors of the Six1/Eya2 Interaction; Homeobox protein SIX1 (Homo sapiens) + Protein phosphatase EYA2 (Homo sapiens), …; AlphaScreen GST-Six1/His-Eya2 binding, biochemical; hits give low values; activity change, % (test concentration not listed); 0.56% of 360,000 active; AID 651725, 2012; in the data active = activity change below about -65%; inconclusive = mostly about -30% to -63%
Target sequence (O00167 whole entry, looked up): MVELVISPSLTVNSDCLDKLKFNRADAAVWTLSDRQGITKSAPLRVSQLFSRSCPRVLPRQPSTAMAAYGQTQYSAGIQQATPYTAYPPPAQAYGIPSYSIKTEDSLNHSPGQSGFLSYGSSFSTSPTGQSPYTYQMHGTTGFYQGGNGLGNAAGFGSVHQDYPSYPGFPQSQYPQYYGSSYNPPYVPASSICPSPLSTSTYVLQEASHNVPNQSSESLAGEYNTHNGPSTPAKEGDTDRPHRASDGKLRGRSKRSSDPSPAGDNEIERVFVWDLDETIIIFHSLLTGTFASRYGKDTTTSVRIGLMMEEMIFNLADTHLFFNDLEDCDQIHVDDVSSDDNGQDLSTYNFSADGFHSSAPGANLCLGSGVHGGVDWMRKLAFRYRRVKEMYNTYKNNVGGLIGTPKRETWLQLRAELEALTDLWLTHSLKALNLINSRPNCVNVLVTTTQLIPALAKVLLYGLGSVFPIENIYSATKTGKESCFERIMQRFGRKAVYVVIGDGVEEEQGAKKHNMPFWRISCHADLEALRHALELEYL
Target sequence (Q15475 whole entry, looked up): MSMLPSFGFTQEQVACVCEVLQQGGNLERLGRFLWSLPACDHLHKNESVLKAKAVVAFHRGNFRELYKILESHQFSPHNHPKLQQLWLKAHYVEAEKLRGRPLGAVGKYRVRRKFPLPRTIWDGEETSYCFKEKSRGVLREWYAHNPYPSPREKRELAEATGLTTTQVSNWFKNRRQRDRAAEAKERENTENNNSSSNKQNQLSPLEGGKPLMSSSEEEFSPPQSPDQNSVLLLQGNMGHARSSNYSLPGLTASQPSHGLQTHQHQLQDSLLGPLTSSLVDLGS
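Compounds are tested against tagged Six1 and Eya2 proteins bridged by glutathione donor and nickel acceptor beads; after a one-hour incubation at 37 °C without light, AlphaScreen emission is recorded.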
G9a inh: qHTS Assay for Inhibitors of Histone Lysine Methyltransferase G9a | Histone-lysine N-methyltransferase EHMT2 (Homo sapiens), Q96KQ7 | G9a H3K9 monomethylation, AlphaScreen, 2 h | Potency, µM (series often up to 102 µM), hits mostly inhibitors | 8.8% of 350,000 active | AID 504332, 2011; also: nearly all actives have a fitted effect of over 75% in size
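Quantitative HTS format: methyltransferase activity on a biotin-tagged H3K9 peptide is measured by AlphaScreen, using a rabbit anti-monomethyl-H3K9 antibody with streptavidin donor and anti-IgG acceptor beads. Final levels are 20 nM enzyme, 500 nM peptide, 20 uM SAM; 2 h RT.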
JMJD2A Tudor: qHTS Assay for Inhibitors of JMJD2A-Tudor Domain. Lysine-specific demethylase 4A (Homo sapiens), O75164. AlphaScreen JMJD2A-Tudor / H3K4me3 peptide binding. Potency, µM (doses to about 114 µM), most hits filed as inhibitors. 4.4% of 390,000 active; also: nearly all actives have a fitted effect of over 50% in size
A number is an active result; i = inactive; ? = inconclusive; nt = no result shown; [ ] = remark or other dose. This is a sample that favours compounds with a hit; in the whole collection about 10% have one here. Unless noted, calls follow the shape of the dose curve; as a rule, active = well fitted inhibition curve with a large enough effect; inconclusive = small, poorly fitted or top-dose-only effect; inactive = no such curve, though single readings can be large or run the other way.

SMILES	CtBP-E1A blk	HP1b chromo inh	BAZ2B inh	Six1-Eya2 blk	G9a inh	JMJD2A Tudor
COc1cc2c(cc1OC)C1O[C@](c3ccsc3)(C2)Oc2cc(C)n(Cc3ccccc3)c(=O)c21	nt	nt	3.98µM	nt	i[2.33 µM]	nt
COc1cc(NC(=S)NCCCO)c(OC)cc1Cl	nt	i	i	i	28.2µM	i
CNC(=O)c1cc2n(n1)CCCN(Cc1ccc(F)cc1)C2=O	nt	i	i	nt	i[12.7 µM]	i
COC(=O)C1=C(C)N(c2ccccc2)/C(=C/c2ccco2)C1=O	i	i	i	i	nt	i
COc1ccc(NC(=S)NC(=O)c2cc3ccccc3o2)c(OC)c1	i	i	i	i	10µM	i
CCC(=O)N1CCc2cc(Br)cc(S(=O)(=O)CCC(=O)N3CCN(c4cc(C)ccc4C)CC3)c21	nt	i	?	nt	?	i
O=C(NCCN1CCCC1)c1ccc2c(c1)N(Cc1ccc(F)cc1)C(=O)c1ccccc1S2=O (stereo not drawn)	i	i	i	i	40µM	i
CN1c2ccccc2C(C)(C)C12CC(CCl)=NO2 (stereo not drawn)	i	i	i	i	i[2.33 µM]	i
CC(C)CC(=O)NC(=S)Nc1ccc(S(=O)(=O)N2CCCC2)cc1	nt	i	i	i	14µM	i[11.4 µM]
Cc1ccc(CNc2ccc3c(c2)OCO3)cc1	i	i	50.1µM	i	?	44.7µM
Cc1cccc(Cn2c(SCc3ccc(C(=O)N4CCCCCC4)cc3)nc3ccncc32)c1	nt	i	i	nt	i	i
COc1ccc(Br)cc1CN1CCN(C(=O)c2ccco2)CC1	i	31.6µM	28.2µM	i	10µM	7.08µM
CN(C)CCN(C(=O)c1ccc2ccccc2c1)c1nc2ccc(Br)cc2s1	nt	i	i	i	nt	?
COC(=O)CCc1sc(NC2CCCCC2)nc1-c1ccc(OC)cc1	i	?	?	i	12.6µM	?
CCc1ccc(CNC(=O)c2ccc3nc(C(C)C)oc3c2)cc1	nt	i	i	nt	i	i
CCN(CC)C(=O)Cn1cc(SCC(=O)Nc2cccc(F)c2)c2ccccc21	nt	i	i	nt	i	i
CN(C)c1ncc2nc(-c3cccs3)c(=O)n(C[C@H]3CCCO3)c2n1	nt	nt	nt	nt	i[0.501 µM]	nt
CCOc1ccc(Nc2ccc([N+](=O)[O-])c3nonc23)cc1	nt	13µM	14µM	i	25µM	35µM
Cc1ccc(C(=O)Oc2oc(-c3ccco3)nc2C=Nc2ccccc2)cc1	nt	nt	i	nt	28µM	nt
Cc1ccc(NC(=O)CSc2nc3ccccc3c3nc(CCc4c(C)n[nH]c4C)nn23)c(C)c1	nt	i	i	nt	i	i
COc1ncc2nc(-c3cccs3)c(=O)n(C)c2n1	nt	nt	nt	nt	i[0.501 µM]	nt
COc1ccc(CNc2ccc(Cl)cc2)cc1Cn1ccnc1	?	?	25µM	?	35µM	50µM
N#Cc1nc(Cc2ccccc2)oc1NCCN1CCOCC1	i	i	i	i	?	i
CCOC(=O)c1c(S(=O)(=O)NCC(=O)Nc2ccc(C(C)=O)cc2)c(C)n(C)c1C	nt	i	i	nt	i	i
COc1cc(CN2CCN(Cc3c[nH]c4ccccc34)CC2CCO)cc(OC)c1 (stereo not drawn)	nt	i	i	i	nt	i
SMILES	CtBP-E1A blk	HP1b chromo inh	BAZ2B inh	Six1-Eya2 blk	G9a inh	JMJD2A Tudor
Cc1cc2cc(CNC(=S)NCc3ccccc3)ccc2n1C	?	?	25µM	i	?	50µM
COC(=O)CSC1=C(C#N)C(c2ccc(C(C)C)cc2)CC(=O)N1 (stereo not drawn)	i	i	i	i	?	i
COc1ccc(Nc2nc(N)nc(CN(C)C3CCCCC3)n2)cc1	i	i	31.6µM	i	i	44.7µM
CCOC(=O)c1c(CCl)nc2ccccc2c1-c1ccccc1	i	i	i	i	?	i
CC(=O)Nc1ccc2nc(NC(=O)c3cccs3)sc2c1	i	i	i	i	45µM	i
O=C(c1ccc(Cl)cc1)[C@@H]1[C@@H]2C(=O)N(c3ccccc3)C(=O)[C@@H]2C2c3ccccc3C=NN21 (stereo partly drawn)	i	i	i	i	20µM	i
COCCCN1C(=O)C(=O)/C(=C(/O)c2ccccc2)C1c1ccc2c(c1)OCO2 (stereo not drawn)	i	i	i	i	56µM	?
COc1ccc(C(=O)Nc2cccc(-c3nc4cccnc4s3)c2C)c(OC)c1	nt	i	i	nt	11µM	?
Cc1cc(Cl)ccc1NC(=O)Cn1nc(C)c2c(C)n(-c3ccccc3)nc2c1=O	nt	i	56µM	nt	i	i
Cc1sc2nc(CN3CCN(c4ccc(O)cc4)CC3)[nH]c(=O)c2c1C	i	?	?	i	nt	?
C/C(CC(C)(C)c1ccccc1)=N\NS(=O)(=O)c1ccccc1	i	i	i	i	25.1µM	i
Cc1nc2ccc(S(=O)(=O)N(C)CC(=O)Nc3ccc(C(C)C)cc3)cc2s1	nt	i	i	nt	i	i
O=S1(=O)c2ccccc2N(Cc2cccc(C(F)(F)F)c2)c2ccccc21	nt	i	i	nt	i	i
COc1ccc(Cn2ccc3nc(C)c(C(=O)N4CCN(c5ccccc5OC)CC4)cc3c2=O)cc1	nt	i	i	nt	i	i
CC(=N\NC(=O)c1ccc([N+](=O)[O-])cc1)/C(=N/O)C(=O)Nc1ccccc1	i	i	50µM	i	nt	i
COc1ccc(CNC(=O)C[C@H]2C[C@H](C(=O)N3CCCCC3)[C@@]3(C)c4[nH]c5ccc(Cl)cc5c4CCN3C2=O)cc1OC	i	i	nt	i	nt	56.2µM
COC(=O)C(CCSC)NC(=O)c1c(C)oc2ncn(CC(C)C)c(=O)c12 (stereo not drawn)	nt	i	i	nt	i	i
Fc1cccc(-n2ncc3c2ncn2nc(COc4ccc(Cl)cc4)nc32)c1	nt	i	i	nt	i	i
O=C(OCCOCCO)c1ccccc1Nc1cccc(C(F)(F)F)c1	nt	nt	nt	nt	i[5.15 µM]	nt
COc1ccc(S(=O)(=O)N2CCN(C3CC4CCC3C4)CC2)cc1 (stereo not drawn)	i	i	i	i	22µM	3.2µM
CC1CCCC(C)N1CC(O)COCC1COc2ccccc2O1 (stereo not drawn)	i	i	i	i	i	i
CCn1ccnc1CN1CCCC(CO)(Cc2cccc(OC)c2)C1 (stereo not drawn)	i	i	89µM	i	i	i
O=C(CC(C(=O)O)N1CCOCC1)Nc1ccc(Cl)cc1 (stereo not drawn)	i	i	i	i	?	45µM
COc1ccc(OC)c(CNCc2c(C(=O)O)n(Cc3cccc(F)c3)c3cc(OC)ccc23)c1	nt	i	i	nt	i	i
Cn1nnnc1SCCCNCc1cccc(OCc2ccc(F)cc2)c1	nt	i	i	nt	i	i
Cc1ccc(C)c(CSc2nnc3[nH]c(=O)cc(-c4ccccc4)n23)c1	nt	i	i	nt	i	i
Brc1ccccc1OCCCN1CCCC1	i	?	?	i	nt	10µM
COc1ccc(S(=O)(=O)N(CC(=O)N2CCN(c3ccccc3)CC2)c2ccccc2)cc1	i	i	i	i	i	i
CCn1c(=O)cc(OCC(=O)O)c2ccccc21	i	i	i	i	i	i
